# From PubChem BioAssay (NCATS)
# Inconclusive results are not listed. A call without a number means that no potency is given here. A number with no mark means an inactive call. Activity calls are given as the source filed them. Unless noted, calls come from the whole dose curve; as a rule, active = well fitted curve in the direction sought with a large enough effect; inconclusive = small, poorly fitted or top-dose-only effect, or another doubt; inactive = no such curve, though single readings can be large; an effect the other way counts as inactive or inconclusive.
# Assays:
# [1] = target: Calcium and integrin-binding protein 1 (Homo sapiens) (UniProt Q99828); assay: Primary qHTS for Identification of Calcium Integrin Binding Protein 1 (CIB1) Competitor (AID 1508620);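 note: GST tagged CIB1 binding a fluorescein labelled alphaIIb integrin peptide tracer; top concentration of the series differs between compounds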
# In short: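 CIB1-GST (1 uM final) and compound incubated 15 min at room temperature before adding FITC-alphaIIb peptide tracer (100 nM final). Competition for binding read by fluorescence polarization (ex 480, em 540) after another 15 min at room temperature.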
# [2] = Primary qHTS for inhibitors of nuclear receptor binding SET domain protein 2 (NSD2) in an isogenic RCH-ACV NSD2 p.E1099K mutant (9B) (AID 1645876); note: nearly all actives have a fitted effect of over 70% in size
# [3] = Primary qHTS for inhibitors of nuclear receptor binding SET domain protein 2 (NSD2) in an RCH-ACV wild type WT cells (2C) (AID 1645877); note: nearly all actives have a fitted effect of over 70% in size; note: potency is the fitted concentration of half-maximal effect
# [4] = target: Cytochrome P450 2D6 (Homo sapiens) (UniProt P10635); assay: Cytochrome P450 family 2 subfamily D member 6 (CYP2D6) small molecule antagonists: luciferase biochemical (cell-free) qHTS assay (AID 1645840; active = well fitted curve in the direction sought with a large enough effect in the repeat runs; an effect the other way counts as inactive or inconclusive; note: nearly all actives have a fitted effect of over 55% in size; note: potency is the fitted concentration of half-maximal effect; for activity change, negative = inhibition: series mostly up to about 57 µM)
# In short: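 P450-Glo luminescent screen: recombinant CYP2D6 enzyme–proluciferin substrate mix preincubated with compound 10 min at room temperature, then NADPH regeneration added for 1 h at room temperature. Detection reagent added for 20 min; luciferin light read as relative luminescence units.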
# [5] = target: Cytochrome P450 2C9 (Homo sapiens) (UniProt P11712); assay: Cytochrome P450 family 2 subfamily C member 9 (CYP2C9) small molecule antagonists: luciferase biochemical (cell-free) qHTS assay (AID 1645842; active = well fitted curve in the direction sought with a large enough effect in the repeat runs; an effect the other way counts as inactive or inconclusive; note: nearly all actives have a fitted effect of over 55% in size; note: potency is the fitted concentration of half-maximal effect; for activity change, negative = inhibition: series mostly up to about 57 µM)
# In short: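 Luminescence, after 20 min with luciferin detection reagent, reflected CYP2C9 turnover during a 1 h NADPH-driven reaction at 37C. Enzyme-substrate mix contained 0.4% bovine serum albumin and was preincubated with compound 10 min at room temperature.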
# Cytochrome P450 2D6 (Homo sapiens), sequence (P10635 whole entry, looked up): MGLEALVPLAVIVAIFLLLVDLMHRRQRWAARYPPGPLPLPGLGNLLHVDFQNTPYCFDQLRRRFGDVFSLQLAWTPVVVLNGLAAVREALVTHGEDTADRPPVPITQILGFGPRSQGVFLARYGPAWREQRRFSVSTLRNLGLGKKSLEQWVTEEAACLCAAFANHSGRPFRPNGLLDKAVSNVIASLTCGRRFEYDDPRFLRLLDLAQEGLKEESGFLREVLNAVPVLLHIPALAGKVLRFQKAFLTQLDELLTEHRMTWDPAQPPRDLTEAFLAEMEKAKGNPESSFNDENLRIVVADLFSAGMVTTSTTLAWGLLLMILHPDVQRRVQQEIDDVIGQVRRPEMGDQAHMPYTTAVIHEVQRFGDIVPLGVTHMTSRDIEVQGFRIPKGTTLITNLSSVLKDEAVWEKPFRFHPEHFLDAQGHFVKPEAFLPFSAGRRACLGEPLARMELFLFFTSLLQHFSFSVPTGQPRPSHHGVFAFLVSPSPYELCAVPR
# Calcium and integrin-binding protein 1 (Homo sapiens), sequence (Q99828 whole entry, looked up): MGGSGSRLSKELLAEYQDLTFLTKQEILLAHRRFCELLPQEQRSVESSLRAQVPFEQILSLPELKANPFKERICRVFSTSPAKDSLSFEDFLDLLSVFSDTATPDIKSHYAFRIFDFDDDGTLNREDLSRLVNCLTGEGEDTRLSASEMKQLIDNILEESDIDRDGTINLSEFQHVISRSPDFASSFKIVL
# Cytochrome P450 2C9 (Homo sapiens), sequence (P11712 whole entry, looked up): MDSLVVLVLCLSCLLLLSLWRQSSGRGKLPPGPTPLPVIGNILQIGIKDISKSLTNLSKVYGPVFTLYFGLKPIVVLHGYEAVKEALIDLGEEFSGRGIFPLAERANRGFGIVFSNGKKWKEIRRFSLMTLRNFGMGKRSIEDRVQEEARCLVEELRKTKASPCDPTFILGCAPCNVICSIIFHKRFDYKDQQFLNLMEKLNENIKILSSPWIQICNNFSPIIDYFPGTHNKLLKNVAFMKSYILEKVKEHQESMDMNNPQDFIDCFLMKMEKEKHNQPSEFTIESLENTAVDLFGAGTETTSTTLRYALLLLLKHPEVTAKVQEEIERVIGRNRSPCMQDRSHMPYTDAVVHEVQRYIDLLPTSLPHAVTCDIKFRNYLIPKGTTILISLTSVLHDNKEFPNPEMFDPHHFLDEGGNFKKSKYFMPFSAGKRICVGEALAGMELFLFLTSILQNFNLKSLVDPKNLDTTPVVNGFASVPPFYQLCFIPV
structure (smiles),measurement,setting,value
C[C@@H]1O[C@@H](O[C@@H]2[C@@H](O)[C@H](O[C@@H]3[C@@H](O)[C@@H](O)[C@H](O[C@H]4[C@H](OC(=O)[C@]56CCC(C)(C)C[C@H]5C5=CCC7[C@@]8(C)C[C@H](O)[C@H](O[C@@H]9O[C@H](C(=O)O)[C@@H](O)[C@H](O)[C@H]9O)[C@@](C)(CO)C8[C@H](O)C[C@@]7(C)[C@]5(C)C[C@H]6O)O[C@@H](CO)[C@@H]4O)O[C@H]3C)OC[C@H]2O)[C@H](O)[C@H](O)[C@H]1O (stereo partly specified),"activity change, negative = inhibition",[1],0.349% [at 12.4 µM]
same,"activity change, negative = viability loss",[2],-3.74% [at 9.23 µM]
same,"activity change, negative = cell killing",[3],-10.6% [at 9.23 µM]
C[C@H]1/C=C/C=C/C=C/C=C/C=C/[C@@H](O)[C@H](C(=O)O)[C@H](O)C[C@H](O)CCC[C@H](O)C[C@H](O)C[C@H](O)[C@@H](C)C(=O)O[C@@H]1C,Potency,[1],inactive
same,Potency,[2],inactive
same,Potency,[3],inactive
COC(=O)c1ccccc1O[C@@H]1O[C@H](CO[C@@H]2OC[C@@H](O)[C@H](O)[C@H]2O)[C@@H](O)[C@H](O)[C@H]1O,Potency,[1],inactive
same,Potency,[2],inactive
same,Potency,[3],inactive
COc1cc(C)c(C(=O)NC2C(C)OC(OC3CCC(C)C4C3C=C(C)C3/C(C)=C\CC/C(C)=C/C5(C)C=C(C(=O)O)C(C)CC56OC(=O)/C(=C(\O)C34C)C6=O)C(O)C2(C)O)c(O)c1 (stereo unspecified),Potency,[1],inactive
same,"activity change, negative = viability loss",[2],4.33% [at 9.23 µM]
same,outcome,[3],inactive [at 9.23 µM]
Cc1ccc(-c2c(-c3nn(C)c4ncnc(N5CC[C@H](N6CCCCC6)C5)c34)cnn2C)cc1,Potency,[1],inactive
same,Potency,[2],inactive
same,Potency,[3],inactive
OCC1OC(Oc2cc(O)cc(/C=C/c3ccc(OC4OC(CO)C(O)C(O)C4O)cc3O)c2)C(O)C(O)C1O (stereo unspecified),Potency,[1],inactive
same,Potency,[2],inactive
same,Potency,[3],inactive
C=C1CCC(OC(C)=O)C2(C)CC3OC(=O)C(C)=C3CC12 (stereo unspecified),Potency,[1],inactive
same,Potency,[2],inactive
same,Potency,[3],inactive
COC1OC(=O)C2=C1C1(C)CCCC(C)(C)C1CC2O (stereo unspecified),Potency,[1],inactive
same,Potency,[2],inactive
same,Potency,[3],inactive
C=Cc1ccc(O[C@@H]2O[C@H](CO[C@@H]3O[C@@H](C)[C@H](O)[C@@H](O)[C@H]3O)[C@@H](O)[C@H](O)[C@H]2O)cc1,Potency,[1],inactive
same,Potency,[2],inactive
same,Potency,[3],inactive
C[C@H](/C=C/[C@@]1(O)[C@H](C)CC(=O)CC1(C)C)O[C@@H]1O[C@H](CO[C@@H]2OC[C@@H](O)[C@H](O)[C@H]2O)[C@@H](O)[C@H](O)[C@H]1O,Potency,[1],inactive
same,Potency,[2],inactive
same,Potency,[3],inactive
C/C=C1\[C@H](O[C@@H]2O[C@H](CO)[C@@H](O)[C@H](O)[C@H]2O)OC=C(C(=O)O)[C@H]1CC(=O)OCCc1ccc(O)cc1,Potency,[1],inactive
same,Potency,[2],inactive
same,Potency,[3],inactive
CC(=O)/C=C/C1(O)C(C)CC(O[C@@H]2O[C@H](CO)[C@@H](O)[C@H](O)[C@H]2O)CC1(C)C (stereo partly specified),Potency,[1],inactive
same,Potency,[2],inactive
same,Potency,[3],inactive
C=C1C(=O)OC[C@H]2C(C(=O)O)=CC3CC(C)(C)C[C@@]132 (stereo partly specified),Potency,[1],inactive
same,Potency,[2],inactive
same,Potency,[3],inactive
CC1CCC2(C(=O)OC3OC(CO)C(O)C(O)C3O)CCC3(C)C(=CCC4C5(C)CCC(O)C(C)(CO)C5CCC43C)C2C1(C)O (stereo unspecified),Potency,[1],inactive
same,Potency,[2],inactive
same,Potency,[3],inactive
COC(=O)C[C@H]1C(C)(C)[C@H](OC(=O)C(C)C)C2CC3=C4CC(=O)O[C@@H](c5ccoc5)[C@]4(C)CCC3[C@@]1(C)C2=O (stereo partly specified),Potency,[1],inactive
same,Potency,[2],inactive
same,Potency,[3],inactive
C=C(CCO)C(=O)OCC1OCC(OC(=O)C(=C)CCO[C@@H]2O[C@H](COC(=O)C(=C)CCO[C@@H]3O[C@H](CO)[C@@H](O)[C@H](O)[C@H]3O)[C@@H](O)[C@H](O)[C@H]2O)C(O)C1O (stereo partly specified),Potency,[1],inactive
same,Potency,[2],inactive
same,Potency,[3],inactive
CC(C)=CCC[C@](C)(O[C@@H]1O[C@H](CO[C@@H]2O[C@@H](CO)[C@H](O)[C@H]2O[C@@H]2OC[C@@H](O)[C@H](O)[C@H]2O)[C@@H](O)[C@H](O)[C@H]1O)[C@H]1CC[C@]2(C)[C@@H]1[C@H](O)CC1[C@@]3(C)CC[C@H](O[C@@H]4O[C@H](CO)[C@@H](O)[C@H](O)[C@H]4O[C@@H]4O[C@H](CO)[C@@H](O)[C@H](O)[C@H]4O)C(C)(C)C3CC[C@]12C (stereo partly specified),"activity change, negative = inhibition",[1],-3.93% [at 12.4 µM]
same,"activity change, negative = viability loss",[2],-9.17% [at 9.23 µM]
same,"activity change, negative = cell killing",[3],-15.6% [at 9.23 µM]
CC(C)(O)[C@@H]1CC[C@]2(CO)[C@@H](O)CC[C@](C)(O)[C@H]2[C@@H]1O[C@@H]1O[C@H](CO)[C@@H](O)[C@H](O)[C@H]1O,Potency,[1],inactive
same,Potency,[2],inactive
same,Potency,[3],inactive
C/C=C(\C)C(=O)OC[C@H]1O[C@@H](O[C@H]2[C@@H](O[C@H]3O[C@H](CO)[C@@H](O)[C@H](O)[C@H]3O[C@@H]3O[C@H](CO)[C@@H](O)[C@H](O)[C@H]3O)O[C@H](COC(=O)/C(C)=C/C)[C@@H](O)[C@@H]2O)[C@H](O)[C@@H](O)[C@@H]1O,Potency,[1],inactive
same,"activity change, negative = viability loss",[2],-10.2% [at 9.23 µM]
same,"activity change, negative = cell killing",[3],-10.7% [at 9.23 µM]
COc1c2c(c(C)c3c1C(=O)OC3)OC1(C)CC(O)C34OC(OC)(CCC3(C)C1C2)OC4(C)CO (stereo unspecified),Potency,[1],inactive
same,Potency,[2],inactive
same,Potency,[3],inactive
COc1ccc(/C=C/C(=O)O[C@@H]2[C@@H](O[C@@H]3O[C@H](CO)[C@@H](O)[C@H](O)[C@H]3O)[C@@H](O)[C@H](O[C@H]3C4C=CO[C@@H](O[C@@H]5O[C@H](CO)[C@@H](O)[C@H](O)[C@H]5O)C4[C@@]4(CO)O[C@@H]34)O[C@H]2C)cc1 (stereo partly specified),Potency,[1],inactive
same,"activity change, negative = viability loss",[2],-15.4% [at 9.23 µM]
same,"activity change, negative = cell killing",[3],-20.7% [at 9.23 µM]
OC[C@@]1(O)CO[C@H](OC[C@H]2O[C@@H](OC(CCCCc3ccc(O)cc3)CCc3ccc(O)cc3)[C@H](O[C@H]3OC[C@](O)(CO)[C@H]3O)[C@@H](O)[C@@H]2O)[C@@H]1O (stereo partly specified),Potency,[1],inactive
same,Potency,[2],inactive
same,Potency,[3],inactive
Fc1ccc(-c2c3cccc(C(F)(F)F)c3nn2Cc2ccc(F)cc2Cl)cc1,Potency,[4],inactive
same,Potency,[2],inactive
same,Potency,[3],inactive
C[C@@H]1O[C@@H](OC(=O)Cc2ccccc2)[C@H](O)[C@H](O)[C@H]1O,Potency,[1],inactive
same,Potency,[2],inactive
same,Potency,[3],inactive
COC(=O)C1=CO[C@@H](O[C@@H]2O[C@H](CO)[C@@H](O)[C@H](O)[C@H]2O)[C@H]2[C@@H]1[C@H](O)[C@H](O)[C@]2(C)O,Potency,[1],inactive
same,Potency,[2],inactive
same,Potency,[3],inactive
CCC(=O)OCC(=O)[C@@]1(OC(=O)CC)[C@@H](C)C[C@H]2[C@@H]3CCC4=CC(=O)C=C[C@]4(C)[C@@]3(F)[C@@H](O)C[C@@]21C,Potency,[1],inactive
same,Potency,[3],0.0073 µM (active)
COC(=O)/C=C/c1ccc(O[C@@H]2O[C@H](CO)[C@@H](O)[C@H](O)[C@H]2O)cc1,Potency,[1],inactive
same,Potency,[3],8.01 µM (active)
C/C=C(\C)C(=O)OC1C2(O)CC3=C4CC(=O)OC(c5ccoc5)C4(C)CCC3C(C)(C2=O)C(C(OC(C)=O)C(=O)OC)C1(C)C (stereo unspecified),Potency,[1],inactive
same,Potency,[3],3.83 µM (active)
C=C1CC[C@@H]2[C@](C)(CO)[C@H](O[C@@H]3O[C@H](CO)[C@@H](O)[C@H](O)[C@H]3O)CC[C@@]2(C)[C@@H]1C/C=C1/C(=O)OC[C@H]1O,Potency,[1],inactive
same,Potency,[2],inactive
same,Potency,[3],inactive
CCOC(=O)COc1ccc2c(c1)C[C@@H](NC[C@H](O)c1cccc(Cl)c1)CC2,Potency,[4],0.756 µM (active)
same,Potency,[5],16.9 µM (active)
same,Potency,[2],inactive
same,Potency,[3],inactive
CC1(C)C[C@@H]2[C@H](C1)[C@@]1(C)C[C@]13C(O)OC[C@]3(O)[C@H]2O (stereo partly specified),Potency,[1],inactive
same,Potency,[2],inactive
same,Potency,[3],inactive
O=C(O)CC/C=C\C[C@H]1CO[C@@H](c2ccccc2Cl)O[C@H]1c1ccccc1O,Potency,[1],inactive
same,Potency,[2],inactive
same,Potency,[3],inactive
c1cc(-c2cc(C3CCNCC3)[nH]n2)ccn1,Potency,[5],inactive
same,Potency,[2],inactive
same,Potency,[3],inactive
CCOc1ccc(-c2cc(NC(=O)c3c(F)cccc3F)c(C(=O)O)s2)cc1,Potency,[4],7.56 µM (active)
COc1ccc(CC(=O)NCc2ccccc2-c2ccccc2C(=O)NCCc2cccnc2)cc1,Potency,[5],2.68 µM (active)
same,Potency,[2],inactive
same,Potency,[3],inactive
CC1CC(=O)C2C(O)(C1)CC(O)C13OC1c1c(O)cccc1C(=O)C23O (stereo unspecified),Potency,[2],inactive
C/C=C1/CC2C(=O)Nc3cc(O)c(OC)cc3C(=O)N2C1 (stereo unspecified),Potency,[1],inactive
same,Potency,[3],10.1 µM (active)
COC(=O)C1=CO[C@@H](O[C@@H]2O[C@H](CO)[C@@H](O)[C@H](O)[C@H]2O)[C@@H]2[C@@H](C)[C@@H](OC(=O)/C=C/c3ccccc3)[C@@H](O)[C@H]12,Potency,[1],inactive
same,Potency,[2],inactive
same,Potency,[3],inactive
C/C=C/C=C/C1=C2C(=O)C3(C)C4C(C(=O)CC(O)/C=C/C)=C(O1)C1(C)C2C2(C)OC1(O)C4(C)OC23O (stereo unspecified),Potency,[1],inactive
same,Potency,[3],7.96 µM (active)
C=C[C@H]1[C@H](O[C@@H]2O[C@H](CO)[C@@H](O)[C@H](O)[C@H]2O)OC=C(C(=O)OC)[C@H]1CC=O,Potency,[1],inactive
same,Potency,[2],inactive
same,Potency,[3],inactive
O=C(O)c1cccc(CN2C(=O)/C(=C(\c3ccccc3)c3ccc(Cl)cc3)c3ccccc32)c1,Potency,[5],15.1 µM (active)
COc1cc(Nc2ccc([N+](=O)[O-])cc2C(=O)O)cc2ccccc12,Potency,[5],6.74 µM (active)
same,Potency,[2],inactive
same,Potency,[3],inactive
O=C(N[C@H](Cc1ccccc1)C(=O)O)c1sc2cc(F)ccc2c1Cl,Potency,[5],16.9 µM (active)
same,Potency,[2],inactive
same,Potency,[3],inactive
C=C(CO)C(=O)O[C@H]1C[C@@]23O[C@@H]2CC/C(=C/[C@H]2OC(=O)C(=C)[C@H]12)CO[C@H]3O,Potency,[1],inactive
same,Potency,[3],8.98 µM (active)
